# A selection: hits, their analogues and other compounds. The true share with any hit is near 5.9%.
# PRMT1 FP inh: blocks human protein arginine methyltransferase 1; actives 1.3% (n = 370,000); recombinant PRMT1, activity-based probe fluorescence polarization; inhibition, % at 2.79 µM; Q99873;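 active = inhibition above about 21% made by adding two undisclosed values, limit read from the data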
# Target sequence (Q99873 whole entry, looked up): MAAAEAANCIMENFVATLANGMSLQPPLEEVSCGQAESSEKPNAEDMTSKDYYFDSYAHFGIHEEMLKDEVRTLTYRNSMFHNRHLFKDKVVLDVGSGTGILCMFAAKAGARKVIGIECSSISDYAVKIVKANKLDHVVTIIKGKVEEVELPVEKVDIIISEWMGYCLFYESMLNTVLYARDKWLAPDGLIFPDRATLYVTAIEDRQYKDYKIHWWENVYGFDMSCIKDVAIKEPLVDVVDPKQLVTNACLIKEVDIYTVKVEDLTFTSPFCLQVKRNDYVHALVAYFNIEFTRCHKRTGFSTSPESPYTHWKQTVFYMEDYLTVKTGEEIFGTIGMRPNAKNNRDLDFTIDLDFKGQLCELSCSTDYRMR
# Rtt109 HAT inh: blocks Candida albicans Rtt109/Vps75 acetyltransferase activity; Q5AAJ8; purified Rtt109/Vps75, ThioGlo CoA-SH fluorescence, 4 h; inhibition, % at 34.9 µM; actives 0.16% (n = 330,000);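 active = inhibition of at least 50% in every replicate; inconclusive = best replicate reaches 50% inhibition but some replicates fall short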
# rCAG RNA binder: binds r(CAG) RNA repeats | inhibition, % at 3 µM | actives 1.3% (n = 370,000) | AID 651821 | r(CAG) RNA repeat, TO-PRO-1 dye displacement fluorescence;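 active = inhibition above the plate cutoff, the mean of all test compounds on that plate plus 3 SD, cut at about 35% in these data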;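 note: 0% = DMSO alone and 100% = 100 µM mitoxantrone as full dye displacement; higher means more dye released from RNA so lower well fluorescence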
# LANA-H2B inh: blocks KSHV LANA binding to histone H2A/H2B. Q9QR71. cell-free LANA-H2A/H2B peptide, fluorescence polarization. inhibition, % (concentration not given with the values). actives 0.6% (n = 320,000); in the data active = inhibition mostly above about 10%, no sharp cut-off; inactive = mostly below about 6.7%
# ABHD5-PLIN5 inh: ABHD5-PLIN5 protein interaction inhibition; AID 602281; actives 0.78% (n = 360,000); Q00G26+Q8WTS1; Split G. princeps luciferase complementation, luminescence, 4 h; inhibition, % at 4 µM;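 active = inhibition above the mean inhibition across every tested compound plus 3 SD, cut at about 22% in these data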;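 note: 0% = DMSO only wells and the 100% control is not disclosed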
# ALR inh: human ALR oxidase inhibition via reduced H2O2. actives 3.8% (n = 290,000). purified ALR, DTT oxidation, H2O2 HRP-luminol luminescence. AID 485317. inhibition, % (no concentration beside the values). P55789;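 active = mean replicate inhibition above about 79%, with every replicate also reaching it, limit read from the data; inconclusive = only one of the two criteria met; inactive = mean below limit and not every replicate reaching it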
# Target sequence (P55789 whole entry, looked up): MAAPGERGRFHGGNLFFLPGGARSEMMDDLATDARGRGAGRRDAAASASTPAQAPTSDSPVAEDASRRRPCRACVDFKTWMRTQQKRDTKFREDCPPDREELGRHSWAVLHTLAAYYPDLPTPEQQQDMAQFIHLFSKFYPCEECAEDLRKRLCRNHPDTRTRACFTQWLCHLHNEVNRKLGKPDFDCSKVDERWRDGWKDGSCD
# * marks the source's active call; other numbers are inactive results; u = inconclusive; x = not tested or not shown.
SMILES,PRMT1 FP inh,Rtt109 HAT inh,rCAG RNA binder,LANA-H2B inh,ABHD5-PLIN5 inh,ALR inh
O=C(O)/C=C/C(=O)Nc1ccc2c(c1)C(=O)c1ccccc1C2=O,14.8,2.8,17.5,0.6,3.3,96.7*
CCCCOc1ccc(C(=O)n2ccc3ccc(-c4ccc5ccn(Cc6ccc(OC)cc6)c5c4)cc32)cc1,4.1,x,23.5,x,x,x
COc1ccccc1C#CC1=CC(=O)CC(C)(C)C1,2.2,x,1.5,x,-2.6,x
Cc1cn2nc(N)c3ccccc3c2n1,-1.7,4.7,1.5,3.7,-5.0,-3.6
O=C(C1CCCN(S(=O)(=O)c2ccc(Cl)cc2)C1)N1CCCC1 (centres undefined),1.4,-4.3,-0.2,-1.2,-2.4,-2.4
COC(=O)[C@]12C[C@H](CC(=O)NCC3CCCCC3)C(=O)N(Cc3ccccc3)C1=C[C@H](C(C)C)O[C@@H]2C1CC1,-4.9,x,2.2,x,x,x
CC1(C)CCc2cc(CN3CCN(c4ccccn4)CC3)ccc2O1,0.7,12.9,-10.6,-8.0,1.6,0.9
CCOC(=O)CSc1nc2sc3c(c2c(=O)n1-c1ccc(C)cc1)CCN(C)C3,2.3,-1.1,10.3,-1.6,5.3,99.1*
CN(C)c1ccc(C=Nc2cnn(C)c2C(N)=O)cc1,1.3,6.3,1.3,0.9,-15.0,98.5*
CCOC(=O)C1=C(COC(=O)/C=C/c2ccc(C)o2)NC(=O)NC1C (centres undefined),23.1*,4.7,-1.7,4.9,18.6,2.9
CCCC1CCC2(CCCN2CCOC(=S)Nc2ccccc2OC)CC1 (centres undefined),19.3,x,x,x,x,x
Cc1ccccc1CN[C@@H]1CC[C@@]23CCCN2C(=O)CCC[C@H]3C1,0.6,x,x,x,x,x
CCC(C)c1ccc(NC(=O)CSc2nnc(-c3cccc(C)c3)n2C)cc1 (centres undefined),-1.3,x,2.0,x,x,x
Cc1onc(-c2ccccc2Cl)c1C(=O)NC1CCS(=O)(=O)C1 (centres undefined),-1.6,-4.3,-0.6,3.5,3.9,96.3*
O=C(Cc1ccccc1)N1CCN=C1SCc1cccc([N+](=O)[O-])c1,0.8,8.5,-4.3,1.2,-6.9,98.0*
CC(NC(=O)/C(C#N)=C/c1ccc(N2CCOCC2)cc1)c1ccccc1 (centres undefined),0.1,5.8,-1.8,-1.0,9.8,10.1
CCCCC1(C)OC(=O)C(=Cc2ccc(-c3ccc(Cl)c(C(=O)O)c3)o2)C(=O)O1 (centres undefined),7.1,3.2,1.6,-2.4,3.0,98.1*
CC(=O)N1CCc2c(sc(NC(=O)c3ccc(S(=O)(=O)N(C)CC4CCCO4)cc3)c2C(N)=O)C1 (centres undefined),1.8,x,16.6,x,10.4,x
COc1ccccc1N1CCN(CCCC(=O)c2ccc(F)cc2)CC1,-3.2,-4.1,-0.5,-4.6,-2.6,64.0
c1ccc(-c2cn3c(n2)-c2ccccc2C3)cc1,5.2,-1.4,-0.8,1.9,-0.5,94.8*
Cc1ccc(-c2ccc(CCC(=O)O)n2-c2ccc(C(=O)O)cc2)cc1,5.6,x,9.0,-0.6,16.5,97.0*
CCc1nc2ccccc2[nH]c1=O,5.4,2.9,-1.7,26.7*,2.6,4.3
CC(C)c1cc(C(N)=O)c(NC(=O)C2CCC2)s1,-4.5,-2.9,-0.7,-2.4,-8.2,97.5*
O=C(NCCc1c[nH]c2ccccc12)C(=O)NCC1OCCCN1S(=O)(=O)c1ccc(F)cc1 (centres undefined),2.9,6.7,11.0,-2.2,-1.6,12.3
c1cc(CNc2ccc(N3CCOCC3)cc2)ccn1,4.7,-5.0,-1.5,-4.7,-24.4,99.4*
SMILES,PRMT1 FP inh,Rtt109 HAT inh,rCAG RNA binder,LANA-H2B inh,ABHD5-PLIN5 inh,ALR inh
O=C(NNS(=O)(=O)c1cc(Cl)cc(Cl)c1)c1sccc1-n1cccc1,-2.8,1.8,29.4,3.6,3.5,87.9*
CN(C)/C=N/c1nc(Sc2ccc(C(F)(F)F)cc2[N+](=O)[O-])n[nH]1,2.3,6.5,-2.7,4.2,-0.7,3.6
CN(C)c1ccc(CN2CCCC(O)C2)cc1 (centres undefined),1.1,2.3,-4.0,3.2,7.1,97.1*
COc1cc(N)ccc1NC(=O)c1cccs1,1.6,5.9,5.6,0.1,1.4,98.8*
COc1ccc(NC2CCCN(C(=O)CN3CCOC3=O)C2)cc1OC (centres undefined),0.2,-5.5,1.3,-2.6,-4.4,99.5*
CCOC(=O)c1c(NC(C)=O)sc2c(OC)c(Br)ccc12,6.2,1.4,0.7,0.5,1.9,-1.8
O=S1(=O)c2ccccc2N=NN1Cc1cc(Cl)cc(Cl)c1,x,x,x,-6.6,x,99.0*
O=C(CCCC(=O)c1ccccc1)Nc1ccc(O)cc1,3.2,14.7,-1.4,-0.6,-0.9,88.4*
Cc1cccc(N2CCN(C3C(=O)Nc4ccccc4-n4nnnc43)CC2)c1C (centres undefined),-1.0,x,5.5,x,-4.1,x
O=C(CSCC(=O)N1CCCc2ccccc21)Nc1nc(-c2ccccc2)cs1,5.4,-1.2,4.6,2.6,-2.1,99.6*
O=C(OCCCN1CCC2(CCC(c3ccccc3)CC2)C1=O)c1ccccc1 (centres undefined),-1.4,x,2.9,x,x,x
CCc1ccccc1NC(=O)C1CCN(C(=O)c2ccc([N+](=O)[O-])cc2)CC1,-1.3,57.6*,-4.8,-2.3,2.2,-2.3
Cc1cc(C)c(C(=O)c2cccs2)c(C)c1,-1.1,-0.3,-1.3,x,-6.8,x
COc1cccc(CNC(=O)COC(=O)c2nn(C)c(=O)c3ccccc23)c1,0.3,-6.3,-0.6,-6.5,-4.0,-27.1
O=C(O)c1cc(NN=C2CCN(Cc3ccccc3)CC2)ccc1Cl,5.7,1.1,6.4,4.6,1.0,-7.1
COc1ccc(NC(=O)CCCN2C(=O)/C(=C\c3ccco3)SC2=S)cc1,7.3,-5.5,16.5,1.8,11.8,x
CCOc1cc(-c2c(C#N)c(N)nc3c2CCCC3C)ccc1O (centres undefined),-2.2,18.8,-3.4,-5.1,-3.0,97.6*
COc1ccccc1-n1c(-c2cc(-c3ccc(F)cc3)n[nH]2)n[nH]c1=S,8.2,7.1,8.8,1.0,-12.6,77.2*
COc1cccc(/C=N/N2CCOCC2)c1O,-0.1,-14.1,-0.6,-10.9,-8.1,55.1

# From PubChem
